# Reference: publication PMC5540273 (PLoS ONE, 2017)
# Several values for one entry are separate records, joined by “and”; a condition that tells them apart may be missing. Equal values may be shown once. Read-outs that look alike come from different tables or passages of the source.
# Key:
# Settings in all cases: concentration: 1 μM, replicates: in singlicate, n = 1
# FLT3-autoinhibited = tested on: FLT3-autoinhibited
# FLT3 = tested on: FLT3
# FLT4 = tested on: FLT4
# FRK = tested on: FRK
# FYN = tested on: FYN
# GAK = tested on: GAK
# GCN2(Kin.Dom.2,S808G) = tested on: T1, GCN2(Kin.Dom.2,S808G)
# T1 construct: gene EIF2AK4
# GRK1 = tested on: GRK1
# GRK2 = tested on: T2, GRK2
# T2 construct: gene ADRBK1
# GRK3 = tested on: T3, GRK3
# T3 construct: gene ADRBK2
# GRK4 = tested on: GRK4
# GRK7 = tested on: GRK7
# GSK3A = tested on: GSK3A
# GSK3B = tested on: GSK3B
# HASPIN = tested on: T4, HASPIN
# T4 construct: gene GSG2
# HCK = tested on: HCK
# HIPK1 = tested on: HIPK1
# HIPK2 = tested on: HIPK2
# HIPK3 = tested on: HIPK3
# HIPK4 = tested on: HIPK4
# 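Further: KINOMEscan kinase panel screen.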
compound,measurement,setting,value
Cl.Cl.Cl.Fc1ccc(-c2ncn(C3CCNCC3)c2-c2ccnc(Nc3ccccc3)n2)cc1 [SB-238039],%Inh,FLT3-autoinhibited; 1 µM,0% and 18%
same,%Inh,FLT3; 1 µM,4% and 26%
same,%Inh,FLT4; 1 µM,15% and 9%
same,%Inh,FRK; 1 µM,0% and 35%
same,%Inh,FYN; 1 µM,0% and 1%
same,%Inh,GAK; 1 µM,84% and 74%
same,%Inh,"GCN2(Kin.Dom.2,S808G); 1 µM",0% and 27%
same,%Inh,GRK1; 1 µM,32% and 25%
same,%Inh,GRK2; 1 µM,0% and 16%
same,%Inh,GRK3; 1 µM,32% and 0%
same,%Inh,GRK4; 1 µM,8% and 46%
same,%Inh,GRK7; 1 µM,0% and 37%
same,%Inh,GSK3A; 1 µM,57% and 10%
same,%Inh,GSK3B; 1 µM,47% and 17%
same,%Inh,HASPIN; 1 µM,58% and 0%
same,%Inh,HCK; 1 µM,65% and 34%
same,%Inh,HIPK1; 1 µM,29% and 64%
same,%Inh,HIPK2; 1 µM,31% and 30%
same,%Inh,HIPK3; 1 µM,8% and 0%
same,%Inh,HIPK4; 1 µM,17% and 0%
CCc1ccnc(/C=C/c2n[nH]c3cc(Sc4ccccc4C(=O)NC)ccc23)c1,%Inh,FLT3-autoinhibited,7%
same,%Inh,FLT3,19%
same,%Inh,FLT4,99.9%
same,%Inh,FRK,17%
same,%Inh,FYN,0%
same,%Inh,GAK,0%
same,%Inh,"GCN2(Kin.Dom.2,S808G)",18%
same,%Inh,GRK1,2%
same,%Inh,GRK2,18%
same,%Inh,GRK3,7%
same,%Inh,GRK4,2%
same,%Inh,GRK7,0%
same,%Inh,GSK3A,2%
same,%Inh,GSK3B,6%
same,%Inh,HASPIN,11%
same,%Inh,HCK,0%
same,%Inh,HIPK1,3%
same,%Inh,HIPK2,0%
same,%Inh,HIPK3,6%
same,%Inh,HIPK4,15%
CC(C)(CN)c1nc(-c2ccc(Cl)c(O)c2)c(-c2ccncc2)[nH]1.O=C(O)C(F)(F)F [SB-477794],%Inh,FLT3-autoinhibited,0%
same,%Inh,FLT3; 1 µM,0% and 29%
same,%Inh,FLT4; 1 µM,78% and 74%
same,%Inh,FRK; 1 µM,99.5% and 99.1%
same,%Inh,FYN; 1 µM,97.3% and 96.8%
same,%Inh,GAK; 1 µM,71% and 56%
same,%Inh,"GCN2(Kin.Dom.2,S808G); 1 µM",14% and 0%
same,%Inh,GRK1,0%
same,%Inh,GRK2; 1 µM,0% and 26%
same,%Inh,GRK3; 1 µM,65% and 0%
same,%Inh,GRK4,0%
same,%Inh,GRK7,0%
same,%Inh,GSK3A; 1 µM,49% and 58%
same,%Inh,GSK3B; 1 µM,29% and 14%
same,%Inh,HASPIN; 1 µM,58% and 57%
same,%Inh,HCK; 1 µM,96.6% and 96%
same,%Inh,HIPK1,0%
same,%Inh,HIPK2; 1 µM,1% and 37%
same,%Inh,HIPK3; 1 µM,20% and 4%
same,%Inh,HIPK4; 1 µM,0% and 13%
Cc1cccc(Cn2ccn3c(=O)cc(N4CCOCC4)nc23)c1 [GSK2297542],%Inh,FLT3-autoinhibited,2%
same,%Inh,FLT3,11%
same,%Inh,FLT4,0%
same,%Inh,FRK,7%
same,%Inh,FYN,21%
same,%Inh,GAK,20%
same,%Inh,"GCN2(Kin.Dom.2,S808G)",6%
same,%Inh,GRK1,0%
same,%Inh,GRK2,0%
same,%Inh,GRK3,16%
same,%Inh,GRK4,0%
same,%Inh,GRK7,0%
same,%Inh,GSK3A,10%
same,%Inh,GSK3B,3%
same,%Inh,HASPIN,0%
same,%Inh,HCK,0%
same,%Inh,HIPK1,28%
same,%Inh,HIPK2,0%
same,%Inh,HIPK3,30%
same,%Inh,HIPK4,15%
CCCCCc1nc2c(N)ncnc2n1CCCCC [SKF-97255],%Inh,FLT3-autoinhibited,0%
same,%Inh,FLT3,0%
same,%Inh,FLT4,0%
same,%Inh,FRK,0%
same,%Inh,FYN,0%
same,%Inh,GAK,0%
same,%Inh,"GCN2(Kin.Dom.2,S808G)",4%
same,%Inh,GRK1,38%
same,%Inh,GRK2,0%
same,%Inh,GRK3,6%
same,%Inh,GRK4,21%
same,%Inh,GRK7,0%
same,%Inh,GSK3A,0%
same,%Inh,GSK3B,34%
same,%Inh,HASPIN,2%
same,%Inh,HCK,26%
same,%Inh,HIPK1,43%
same,%Inh,HIPK2,0%
same,%Inh,HIPK3,13%
same,%Inh,HIPK4,1%
O=c1cc(N2CCOCC2)nc2n(Cc3cccc(F)c3)ccn12 [GSK2297430],%Inh,FLT3-autoinhibited,0%
same,%Inh,FLT3,24%
same,%Inh,FLT4,9%
same,%Inh,FRK,8%
same,%Inh,FYN,1%
same,%Inh,GAK,14%
same,%Inh,"GCN2(Kin.Dom.2,S808G)",0%
same,%Inh,GRK1,0%
same,%Inh,GRK2,0%
same,%Inh,GRK3,0%
same,%Inh,GRK4,1%
same,%Inh,GRK7,0%
same,%Inh,GSK3A,0%
same,%Inh,GSK3B,11%
same,%Inh,HASPIN,4%
same,%Inh,HCK,0%
same,%Inh,HIPK1,0%
same,%Inh,HIPK2,0%
same,%Inh,HIPK3,9%
same,%Inh,HIPK4,0%
Cc1nnc(-c2ccc3occ(-c4ccc(C(C)O)cc4)c3c2)o1 (centres unmarked),%Inh,FLT3-autoinhibited,4%
same,%Inh,FLT3,0%
same,%Inh,FLT4,6%
same,%Inh,FRK,10%
same,%Inh,FYN,15%
same,%Inh,GAK,0%
same,%Inh,"GCN2(Kin.Dom.2,S808G)",23%
same,%Inh,GRK1,0%
same,%Inh,GRK2,0%
same,%Inh,GRK3,12%
same,%Inh,GRK4,1%
same,%Inh,GRK7,11%
same,%Inh,GSK3A,73%
same,%Inh,GSK3B,19%
same,%Inh,HASPIN,29%
same,%Inh,HCK,6%
same,%Inh,HIPK1,67%
same,%Inh,HIPK2,56%
same,%Inh,HIPK3,41%
same,%Inh,HIPK4,33%
O=C1Cc2cc(Nc3nc(NCc4cccc(S(=O)(=O)C(F)(F)F)c4)ncc3C(F)(F)F)ccc2N1,%Inh,FLT3-autoinhibited,0%
same,%Inh,FLT3,0%
same,%Inh,FLT4,0%
same,%Inh,FRK,0%
same,%Inh,FYN,0%
same,%Inh,GAK,8%
same,%Inh,"GCN2(Kin.Dom.2,S808G)",28%
same,%Inh,GRK1,0%
same,%Inh,GRK2,30%
same,%Inh,GRK3,22%
same,%Inh,GRK4,8%
same,%Inh,GRK7,0%
same,%Inh,GSK3A,47%
same,%Inh,GSK3B,0%
same,%Inh,HASPIN,8%
same,%Inh,HCK,21%
same,%Inh,HIPK1,0%
same,%Inh,HIPK2,7%
same,%Inh,HIPK3,0%
same,%Inh,HIPK4,0%
COc1cc(Nc2nccc(N3CCC(NC(=O)c4cccc(NC(C)=O)c4)C3)n2)cc(OC)c1OC (centres unmarked) [GSK1379754],%Inh,FLT3-autoinhibited,6%
same,%Inh,FLT3,50%
same,%Inh,FLT4,23%
same,%Inh,FRK,16%
same,%Inh,FYN,35%
same,%Inh,GAK,44%
same,%Inh,"GCN2(Kin.Dom.2,S808G)",17%
same,%Inh,GRK1,0%
same,%Inh,GRK2,0%
same,%Inh,GRK3,18%
same,%Inh,GRK4,18%
same,%Inh,GRK7,0%
same,%Inh,GSK3A,0%
same,%Inh,GSK3B,0%
same,%Inh,HASPIN,30%
same,%Inh,HCK,0%
same,%Inh,HIPK1,3%
same,%Inh,HIPK2,0%
same,%Inh,HIPK3,0%
same,%Inh,HIPK4,0%
Cl.Oc1cccc(Nc2ccnc3cc(-c4ccncc4)ccc23)c1 [GW494601],%Inh,FLT3-autoinhibited,3%
same,%Inh,FLT3,28%
same,%Inh,FLT4,97.4%
same,%Inh,FRK,97.6%
same,%Inh,FYN,95.7%
same,%Inh,GAK,76%
same,%Inh,"GCN2(Kin.Dom.2,S808G)",0%
same,%Inh,GRK1,0%
same,%Inh,GRK2,0%
same,%Inh,GRK3,36%
same,%Inh,GRK4,0%
same,%Inh,GRK7,0%
same,%Inh,GSK3A,23%
same,%Inh,GSK3B,0%
same,%Inh,HASPIN,55%
same,%Inh,HCK,97.7%
same,%Inh,HIPK1,0%
same,%Inh,HIPK2,0%
same,%Inh,HIPK3,0%
same,%Inh,HIPK4,0%
